Compounds with a hit are over-represented: about 8.7% of the library has one in this group of screens.
Vaccinia mCherry = inhibitors of vaccinia virus infection (mCherry reporter signal); Vaccinia virus mCherry reporter infection, fluorescence; Potency, µM (top dose mostly 36.5 µM), without a hit: at the top dose activity change, negative = inhibition, actives largely listed as inhibitors; hit rate 0.63% among 310,000; calls by dose curve; tested in A549 cells; note: nearly all actives have a fitted effect of over 35% in size
AMA1-RON2 inh = AMA1-RON2 (P. falciparum) interaction inhibition; AlphaScreen AMA1-biotinylated RON2 peptide binding; Potency, µM (highest dose often 58.2 µM), without a hit: at the highest dose activity change, negative = inhibition, most hits filed as inhibitors; hit rate 0.2% among 360,000; AID 720542;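 note: 0% = vehicle wells and -100% = peptide control; nearly all actives have a fitted effect of over 45% in size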
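AMA1 (3D7) with his tag at 25 nM final met compounds first, then biotinylated RON2 peptide at 25 nM; detection used donor plus acceptor beads, 10 µg/mL apiece, read by AlphaScreen after 30 min at room temperature.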
VACV Venus inh = inhibitors of vaccinia virus (Venus reporter); AID 720580; Vaccinia virus Venus reporter expression, fluorescence; hit rate 0.46% among 330,000; Potency, µM (doses to about 36.5 µM), without a hit: at the highest dose activity change, negative = inhibition, usual class: inhibitors; calls by dose curve; tested in A549 cells; note: nearly all actives have a fitted effect of over 30% in size
Pf growth 96h = inhibits malaria parasite growth, 96 h. P. falciparum luciferase reporter growth, 96 h. Potency, µM (doses to about 28.7 µM), inactives show top-dose activity change, negative = inhibition, actives largely listed as inhibitors. hit rate 6.9% among 320,000. AID 504834
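96 h incubation, 37 C, 5% CO2, of luciferase-reporter P. falciparum-infected RBCs (2% hematocrit, 0.05% parasitemia final) with test compounds; endpoint luminescence.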
Pf growth 48h = P. falciparum growth inhibition at 48 hours (one generation) | P. falciparum luciferase growth in erythrocytes, 48 h | Potency, µM (doses to about 28.7 µM), for the others: top-dose activity change, negative = inhibition, actives largely listed as inhibitors | hit rate 5.9% among 310,000 | AID 504832
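Firefly luciferase activity from engineered P. falciparum reports growth; inhibitors lower the luminescent signal. Cultures contained 2% hematocrit erythrocytes at 0.1% final parasitemia.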
Numbers without * were called inactive; i = inactive; ? = inconclusive; / = no result shown; [ ] = dose if it differs, or a comment. Unless noted, calls come from the whole dose curve; as a rule, active = well fitted curve in the direction sought with a large enough effect; inconclusive = small, poorly fitted or top-dose-only effect, or another doubt; inactive = no such curve, though single readings can be large; an effect the other way counts as inactive or inconclusive. Unless noted, % is set by controls: 0 for no effect and ±100 for the full control effect; potency is the fitted concentration of half-maximal effect.

SMILES	Vaccinia mCherry	AMA1-RON2 inh	VACV Venus inh	Pf growth 96h	Pf growth 48h
CN(C)S(=O)(=O)c1ccc2c(c1)/C(=C/c1cc3c([nH]1)CCCC3)C(=O)N2	-10%	-14%	32%	1.3µM*	2.1µM*
Cc1ccc(CNc2oc(-c3ccco3)nc2S(=O)(=O)c2ccccc2)cc1	/	-17%	/	?	10µM*
Cc1ccc(S(=O)(=O)c2nc(S(C)(=O)=O)sc2N2CCC(O)CC2)cc1	-5%[7.34 µM]	-4%	0%[7.34 µM]	9.3µM*	8%
CC1=CC(C)(C)Nc2ccc(OC(=O)C(C)N3C(=O)c4ccccc4C3=O)cc21 (stereo unspecified)	/	?	/	?	13µM*
O=C(NCCC1CCCCN1S(=O)(=O)c1ccccc1)C(=O)NCc1ccc(F)cc1 (stereo unspecified)	-25%	0%	2%	?	10µM*
CC(C)C(=O)NC(c1ccc(Cl)cc1Cl)c1ccc2cccnc2c1O (stereo unspecified)	/	89%	/	?	?
Cn1c(N2CCOCC2)c(/C=N/OC(=O)c2ccc(F)cc2)c2ccccc21	/	74%	/	1µM*	1.3µM*
N#CCCN1CCN(C(=S)c2ccc(-c3cc(Cl)ccc3Cl)o2)CC1	-28%	?	-21%	5.2µM*	?
CCc1ccc2oc(-c3ccc(NC(=O)c4cccc(Cl)c4Cl)cc3)nc2c1	i	/	-15%	/	/
Cc1ccc2oc3c(c(=O)c2c1)C(c1cccc(O)c1)N(CCCN1CCOCC1)C3=O (stereo unspecified)	-14%	/	-11%	/	/
COc1ccc(OCc2cc(C(=O)N(C)Cc3cc(C4CC4)n[nH]3)no2)c(Cl)c1	/	9%	/	-21%	9.3µM*
CCOC(=O)c1noc2ncnc(Nc3ccc(C)c(F)c3)c12	-6%	/	2%	/	/
CC1C(=O)C(C)C(c2cc(Br)ccc2O)NC1c1cc(Br)ccc1O (stereo unspecified)	?	85%	?	/	/
COc1ccc(CC(=O)Nc2cc(C)on2)cc1	/	-2%	/	37%	12%
Cc1ccc(/C(N)=N/OC(=O)N2c3ccccc3Sc3ccccc32)cc1	14%	11%	0%	/	/
c1ccc(Cc2nc3ccccc3[nH]2)cc1	i	19%	-11%	?	-3%
COc1cc(OC)c(OC)cc1/C=N/Nc1nc2ccccc2[nH]1	/	52%	/	1.9µM*	1µM*
COc1cc(C(CCN2CCCCC2)c2c(OC)cc(OC)c3c(-c4ccccc4)cc(=O)oc23)cc(OC)c1OC (stereo unspecified)	-6%	-18%	?	5.9µM*	10µM*
COc1ccc(NC(=O)CN2C(=O)NC(c3ccccc3)(c3ccccc3)C2=O)cc1	-4%	-4%	-9%	27%	-20%
Cc1ccc(CCNC(=O)CCCn2c(=O)c3ccccc3n(Cc3ccccc3C#N)c2=O)cc1	-13%	/	-6%	/	/
Cc1cc(C)c2nc(N(CCCN(C)C)C(=O)C3=COCCO3)sc2c1	-13%	-4%	?	?	12µM*
COc1ccc(-c2cc(=NCCC(=O)O)c3cc(C)ccc3o2)cc1	-1%	0%	-2%	?	i
COc1ccc(S(=O)(=O)N2CCN(c3ccccn3)CC2)c(OC)c1	/	7%	/	4.7µM*	16%
CCC(C)(C)n1nnnc1C(c1ccc(C)cc1)N(Cc1ccco1)Cc1cccs1 (stereo unspecified)	-28%	11%	-14%	/	4.7µM*
CC(=O)Nc1ccc(CN2CCCC(CO)(Cc3ccccc3C)C2)cc1 (stereo unspecified)	i	-13%	-15%	-11%	?
SMILES	Vaccinia mCherry	AMA1-RON2 inh	VACV Venus inh	Pf growth 96h	Pf growth 48h
CCCC(C)C(=O)Nc1nc(C)c(-c2csc(Nc3cc(Cl)ccc3C)n2)s1 (stereo unspecified)	-6%	33%	-13%	?	?
CC(=O)c1ccc(NC(=O)CN(C)S(=O)(=O)c2cc3c(cc2C)NC(=O)CO3)cc1	0%	/	8%	/	/
COc1ccccc1Nc1nc(-c2sc(NC(=O)c3ccco3)nc2C)cs1	?	-11%	-27%	9.3µM*	12µM*
O=C(NCC(c1ccco1)N1CCCC1)c1cc2cc(Cl)ccc2o1 (stereo unspecified)	-12%	-6%[11.6 µM]	-27%	9.3µM*	?
COc1ccc(/C=N/N=C2\SCC(=O)N2c2c(C)n(C)n(-c3ccccc3)c2=O)cc1OC	-27%	10%	-20%	?	13µM*
COc1cccc(NC(=S)NCc2ccncc2)c1	i	-2%[11.6 µM]	-7%	8.3µM*	6%
CCOC(=O)C1CCCN(c2c(Nc3cccc(C)c3)c(=O)c2=O)C1 (stereo unspecified)	-12%	-4%	1%	8.3µM*	/
NC(=O)C1CCN(c2nc(-c3cccc4ccccc34)cs2)CC1	/	/	/	-5%	?
CCn1c(COc2ccc(Cl)cc2)nnc1SCC(=O)Nc1ccc2c(c1)OCO2	-13%	-5%	-13%	10µM*	10%
CCOc1ccc(CNC(=O)c2ccc3nc(CC)c(CC)nc3c2)cc1	-18%	/	-8%	/	/
CCn1ccc2cc(S(=O)(=O)N3CCC(C(=O)NCc4cccc(C)c4)CC3)ccc21	-20%	/	-11%	/	/
COc1ccc(NC(=O)Cn2c(SCc3c(F)cccc3Cl)nc3ccncc32)cc1OC	-12%	/	6%	/	/
CN1C(=O)/C(=C2\SC(=S)N(NC(=O)c3cccnc3)C2=O)c2ccccc21	/	92%	/	2.9µM*	9%
CCOc1ccc(NC(=O)CN2C(=O)NC(C)(c3ccc(OC(F)F)cc3)C2=O)cc1 (stereo unspecified)	-20%	-17%	-11%	?	1µM*
COc1ccccc1-c1ccnc(-n2ncc(C(=O)N3CCN(C(C)C)CC3)c2-c2ccco2)n1	-10%	/	12%	/	/
COC(=O)c1ccc(CSc2nnc(CNC(=O)c3ccc(OC)cc3)o2)o1	/	-12%	/	?	6%
Cc1nn2cnc3sc4c(c3c2nc1=O)CCCC4	-18%[1.46 µM]	6%	-18%	?	-17%
C(=C\c1cccs1)/c1ccccn1	-3%	/	?	/	/
CN1CCC(N(C)S(=O)(=O)c2ccc(NC(=O)Cc3ccc(F)cc3)cc2)CC1	/	-13%	/	?	-4%
NC(=O)C1CCN(CC(=O)Nc2cccc(C(=O)Nc3cccc(C(F)(F)F)c3)c2)CC1	-9%	-10%	-9%	?	1.2µM*
N#CC1=C(N)C(C#N)(C#N)C(c2cccnc2)C2CN(C(=O)OCc3ccccc3)CC=C12 (stereo unspecified)	-24%[1.46 µM]	-13%	-23%	9.3µM*	?

Compound activity from PubChem BioAssay.
